# Screening data as filed in PubChem.
# ssDAF-12 act = S. stercoralis DAF-12 activation, primary screen; HEK293 ssDAF-12/GRIP1 lit1-tk-luc reporter, luminescence; % of 3 µM dafachronic acid response; activation, % at 6.8 µM; 370,000 tested, 1% active; AID 652126;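 active = activation above the mean over all tested compounds plus 3 SD, cut at about 0.9% in these data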;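 note: 0% = DMSO-only wells and 100% = 3 µM delta7-dafachronic acid wells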
# hgDAF12 agonist = agonists of H. glycines DAF-12 nuclear receptor; HEK293 GAL4-hgDAF12 UAS-luciferase reporter, agonist luminescence; normalized to butyrate control; activation, % at 6.8 µM; 370,000 tested, 1.8% active;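 active = activation above a cutoff set at the mean of all screened compounds plus 3 SD, cut at about 10% in these data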;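 note: 0% = DMSO wells and 100% = sodium butyrate wells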
# DAX1 inh-1 = blocks DAX1 repression of SF-1 activated StAR promoter; HEK293T StAR-luciferase reporter, SF-1/DAX-1 repression relief; inhibition, % at 6.8 µM; 370,000 tested, 1.1% active; AID 652010;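 active = inhibition above the mean over all tested compounds plus 3 SD, cut at about 3.6% in these data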;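 note: 0% = DAX-1 cells with DMSO and 100% = cells lacking DAX-1 with DMSO; higher inhibition means more luminescence from relief of DAX-1 repression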
# hcDAF12 agonist = H. contortus DAF-12 activation, primary screen | HEK293 hcDAF-12 lit1-tk-luc reporter, luminescence; 0% DMSO, 100% Δ7-dafachronic acid | activation, % at 6.8 µM | 370,000 tested, 1.4% active | AID 652067;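 active = activation above the mean of all tested compounds plus 3 SD, cut at about 5.5% in these data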;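 note: 100% = response to 3 µM Δ7-dafachronic acid high control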
# DAX1 inh-2 = inhibits human nuclear receptor DAX1; HEK293 Gal4-DAX1 luciferase reporter, luminescence; P51843; inhibition, % at 6.75 µM; 340,000 tested, 0.99% active; AID 504766;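 active = inhibition above the mean over all tested compounds plus 3 SD, cut at about 4.2% in these data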;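 note: 0% = DAX1-transfected cells with DMSO and 100% = empty-vector control cells with DMSO; inhibition shows as a rise in luminescence from relieved DAX1 repression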
# Target sequence (P51843 207-470 limits assumed): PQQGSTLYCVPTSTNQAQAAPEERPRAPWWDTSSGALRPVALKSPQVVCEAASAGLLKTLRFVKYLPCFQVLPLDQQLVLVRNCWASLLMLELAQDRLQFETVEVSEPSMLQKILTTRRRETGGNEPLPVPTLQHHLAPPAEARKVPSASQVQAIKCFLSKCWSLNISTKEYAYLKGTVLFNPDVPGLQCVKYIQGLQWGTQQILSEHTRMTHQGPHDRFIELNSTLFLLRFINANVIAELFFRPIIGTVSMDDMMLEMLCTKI
# LXR ag = counter-screen for hcDAF-12 agonists: agonists of human LXR-beta. shares compounds with hcDAF12 agonist. HEK293 Gal4-LXR tk-luc reporter, luminescence, 24 h; normalized: DMSO 0%, positive control 100%. activation, % at 6.8 µM. 3,400 tested, under 10 active. AID 743027;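 active = mean percent activation of the reporter above a cutoff set as the average over tested compounds plus their standard deviation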
# Target sequence (P55055 whole entry, looked up, the tested form may be a part): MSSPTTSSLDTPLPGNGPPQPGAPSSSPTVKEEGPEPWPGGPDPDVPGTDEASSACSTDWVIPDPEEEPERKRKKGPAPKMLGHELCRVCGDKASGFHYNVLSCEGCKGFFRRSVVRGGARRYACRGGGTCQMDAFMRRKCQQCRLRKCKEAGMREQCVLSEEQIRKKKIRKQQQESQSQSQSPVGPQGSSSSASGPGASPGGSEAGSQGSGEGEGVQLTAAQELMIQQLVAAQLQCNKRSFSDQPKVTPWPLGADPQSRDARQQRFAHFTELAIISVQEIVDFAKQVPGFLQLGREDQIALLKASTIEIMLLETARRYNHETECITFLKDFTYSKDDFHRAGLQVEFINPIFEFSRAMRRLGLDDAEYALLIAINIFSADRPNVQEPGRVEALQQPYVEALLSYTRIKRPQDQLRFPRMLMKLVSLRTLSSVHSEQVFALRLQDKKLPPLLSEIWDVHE
# hcDAF12 ag = confirmation of H. contortus DAF-12 agonists | HEK293 hcDAF-12 lit1-tk-luc reporter, luminescence; % of Δ7-dafachronic acid response | activation, % at 6.8 µM | 3,400 tested, 61% active | AID 743032 | shares compounds with hcDAF12 agonist;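 active = mean activation across triplicate tests above the threshold derived from the earlier primary screen, cut at about 5.5% in these data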;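 note: 0% = DMSO only wells and 100% = 3 µM Δ7-dafachronic acid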
# Starred values were filed as active, the others as inactive; . = no result given. This is a sample that favours compounds with a hit; in the whole collection about 4.1% have one here.
SMILES,ssDAF-12 act,hgDAF12 agonist,DAX1 inh-1,hcDAF12 agonist,DAX1 inh-2,LXR ag,hcDAF12 ag
COc1ccccc1/C=N/N(C(C)=O)c1nc(-c2ccc(F)cc2)cs1,1.2*,8.8,1.2,7.2*,2.7,0.6,10.7*
O=C(O)C(Cc1c[nH]c2ccccc12)N1Cc2ccccc2C1=O (stereo not drawn),3.0*,7.9,1.2,6.9*,3.8,0.5,8.0*
CCCCNC(=S)N(CCO)Cc1cc2cc3c(cc2[nH]c1=O)OCCO3,-0.7,0.8,0.1,7.2*,1.7,-0.2,3.2
CC(=O)N1N=C(c2ccccc2O)OC1(C)CC(=O)Nc1ccccc1 (stereo not drawn),-0.2,-1.2,-0.4,6.8*,3.5,-0.3,3.9
CCC(C)NCC(=O)Nc1ccc(-c2nc3cc(NC(=O)CNC(C)CC)ccc3o2)cc1 (stereo not drawn),-1.2,4.1,-1.3,0.7,-0.4,.,.
COc1cccc(-c2cnc3c(NC=O)cc(-c4ccc(OC)cc4OC)cn23)c1,-1.3,-8.5,-0.1,-1.9,.,.,.
CCCn1c(=O)c2ccccc2n2c(SCc3nc4ccccc4s3)nnc12,1.1*,8.1,3.7*,9.5*,0.8,0.8,7.3*
Cn1ncc(Cl)c1C(=O)Nc1nc2ccc(Cl)cc2s1,1.1*,12.2*,1.9,8.5*,3.5,1.2,10.2*
COC(=O)c1cc2c(c3c4cc(F)ccc4n(S(=O)(=O)c4cccc(C)c4)c13)C(=O)N(Cc1ccccc1OC)C2,-0.3,0.7,-0.5,-0.5,.,.,.
Cc1ccc(Nc2nc(-c3cccnc3)cs2)cc1C,3.8*,19.1*,3.5,19.6*,4.3*,1.6,18.7*
O=C(c1cc([N+](=O)[O-])cc([N+](=O)[O-])c1)N1CCCc2ccccc21,-0.5,-2.6,-0.5,-1.5,-0.1,.,.
C=CCOC(=O)N[C@@H](c1coc2ccccc2c1=O)[C@@H](C)/C=C/CC(=O)OC,-1.3,0.9,-0.1,-1.2,.,.,.
O=C(NCC1CCN(C(=O)C(=O)c2cccs2)CC1)c1cccnc1,-0.7,3.0,0.1,1.0,.,.,.
C=CCNC(=O)c1ccc(Cl)cc1Cl,-1.4,0.9,-0.5,2.6,0.1,.,.
O=c1[nH]c2cc3c(cc2cc1CN(Cc1ccccc1)Cc1nnnn1Cc1ccco1)OCCO3,0.2,4.6,1.4,8.3*,-1.2,-0.5,-1.3
CCCCn1cnc2c(oc3nc4c(cc32)CCCC4)c1=O,0.3,10.8*,3.0,8.3*,0.4,1.0,3.5
CCOc1ccccc1NC(=O)CNC(=O)N1CC(=O)Nc2ccccc21,-0.4,1.6,3.5,7.0*,0.5,-0.2,3.3
NNc1nc(-c2ccccc2Cl)nc2sc3c(c12)CCCC3,0.8,8.9,2.0,8.3*,1.7,0.8,7.7*
Cc1ccc2sc(NC(=O)CSc3nc(C)cc(C)c3C#N)nc2c1,0.9*,11.9*,4.0*,10.7*,0.7,1.4,10.5*
Cc1cccc(Cn2nc(C)c(NC(=O)c3ccc(F)cc3)c2C)c1,-1.1,1.2,-1.1,-0.4,0.4,.,.
COc1ccc(Nc2cc(C)nc3c(C)cccc23)cc1OC,-1.5,-0.7,0.4,2.1,2.6,.,.
COC(=O)C[C@@H]1CC[C@@H]2[C@H](COc3ccc(NC(=O)c4ccc(F)c(F)c4)cc3C(=O)N2C)O1,-0.8,-0.1,0.4,1.4,.,.,.
CN(/N=C/c1ccc2c(c1)OCO2)c1ccccc1,-0.5,11.2*,2.9,9.1*,0.7,1.2,3.7
Cc1c(C(=O)N2CCc3ccccc32)oc2ccccc12,4.6*,18.9*,4.4*,14.3*,2.7,1.4,18.5*
COC(=O)[C@]12C[C@H](CC(=O)N3CCOCC3)C(=O)N(CCC3=CCCCC3)C1=C[C@H](C1CCCC1)O[C@@H]2C,-1.8,-1.9,-0.3,-1.5,.,.,.
SMILES,ssDAF-12 act,hgDAF12 agonist,DAX1 inh-1,hcDAF12 agonist,DAX1 inh-2,LXR ag,hcDAF12 ag
Cc1nc2c(-c3ccccc3)cnn2c(N2CCOCC2)c1C,0.1,12.8*,2.6,12.4*,2.6,1.4,9.0*
CC(=O)c1ccc(-c2cc(C(C)=O)c3n(c2=O)CCC3)cc1,-0.9,-0.7,-1.1,-2.7,.,.,.
COc1ccc(C(OCC(O)CN2CCC(O)CC2)c2ccc(OC)cc2)cc1 (stereo not drawn),0.2,2.9,0.7,10.2*,-0.1,-0.3,0.2
COc1ccc(S[C@]2(C(=O)N3CCN(c4ncccn4)CC3)CC(=O)N[C@@H]2c2ccc(OC)cc2)cc1,-0.2,2.5,-1.4,-1.0,.,.,.
O=C1C(Cl)=C(Nc2ccccc2)C(=O)c2ccccc21,0.1,3.3,1.0,7.9*,1.6,-0.4,0.6
Cc1ccccc1Cn1nc(C)c(NC(=O)c2sc3ccccc3c2Cl)c1C,-1.7,-5.2,-2.0,-1.7,-2.5,.,.
CCC1CCCCN1CCCNC(=O)c1ccc2c(c1)NC(=O)CN2C (stereo not drawn),-0.8,-0.4,-0.6,8.8*,0.8,-0.3,-1.2
N#C/C(=C\c1ccc(N2CCOCC2)o1)c1nc2ccccc2[nH]1,0.2,-0.9,3.5,11.1*,2.7,1.9,5.9*
CCS(=O)(=O)Nc1c(C(=O)O)[nH]c2ccccc12,0.0,0.7,0.7,7.6*,0.1,0.2,4.8
Cc1ccc(C)c(N=Nc2nc3ccccc3n2C)c1,1.2*,8.2,0.5,12.3*,2.5,1.0,13.3*
COc1ccc(-c2cn3cc(Cl)ccc3n2)cc1OC,0.7,9.0,2.4,8.6*,1.9,0.2,5.2
Cc1cc2[nH]c3c(c[n+](C)c4ccccc34)c2cc1C,1.0*,6.3,-0.7,14.4*,-0.1,1.7,10.2*
C/C(=N\NC(=S)Nc1ccc(C)c(C)c1)c1ccc(N2CCOCC2)cc1,-0.2,3.4,0.1,6.9*,0.2,-0.2,2.3
CCOC(=O)N1CCN(C(=O)C2CCN(C(=O)c3ccc([N+](=O)[O-])cc3)CC2)CC1,0.0,-0.1,-1.0,-1.2,0.1,.,.
Cc1nn(-c2cccc(C(F)(F)F)c2)c(Cl)c1/C=N/Nc1cccc(C(=O)O)c1,-0.3,13.2*,3.7*,10.5*,-2.1,1.3,9.5*
CCOc1ccc2nc(NC(=O)CN3CCN(C)CC3)sc2c1,0.4,6.4,0.1,5.5,0.8,.,.
O=C(COC(=O)c1ccc(F)cc1)NCCc1ccc(F)cc1,-1.2,7.5,-1.7,1.3,1.2,.,.
Cc1cc(C)n(-c2nc(C)nc3c2cnn3-c2ccccc2)n1,-0.4,-0.6,0.2,10.3*,0.7,0.0,7.8*
CCCn1c(=O)c(C(=O)Nc2ccccc2)c(O)c2ccccc21,0.0,4.1,1.1,4.6,-0.5,.,.
Cc1ccc(C(=O)NC2=NCCS2)cc1,0.1,9.4,2.8,2.9,.,.,.
CN(C)CCNC(=O)c1cccc2nc3cccc(F)c3nc12,1.5*,-0.6,-3.8,18.2*,0.7,1.4,14.1*
Cc1ccc2nc(-c3sc4nc(C)cc(C)c4c3N)[nH]c2c1,2.3*,4.3,4.0*,16.6*,-0.2,2.3,24.3*
